EP2 mod – modulates human prostaglandin E2 receptor EP2 signaling. EP2-expressing cells, cAMP HTRF FRET, PGE2 co-stimulation. induction, % at 25 µM. 0.83% of 260,000 active;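 active = compounds whose cAMP rise, as percent of the full-agonist control response, exceeds 60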;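 note: rat C6 glioma line stably carrying human EP2 under a CMV promoter; the protocol text gives 20 µM as final concentration; 100% = response of wells given 1 µM PGE2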
PGE2 EP2 inh – inhibitors of human EP2 prostaglandin E2 receptor | P43116 | C6 glioma cells expressing human EP2, cAMP TR-FRET; cells stimulated with saturating PGE2 | inhibition, % at 25 µM | 0.52% of 260,000 active;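 active = percent inhibition above 40 after rounding to a whole number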;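 note: rat C6 glioma host cells with rolipram phosphodiesterase inhibitor present; the protocol text gives 20 µM as final concentration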
Hck-Nef inh – blocks Nef-activated human Hck kinase; 0.68% of 220,000 active; Recombinant Hck-YEEI plus Nef, Z-Lyte FRET kinase assay; inhibition, % at 20 µM; AID 463187; P08631;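 active = Hck-Nef kinase inhibition above about 50%, limit read from the data; inactive = inhibition below that limit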;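 note: 0% = DMSO with Hck plus Nef and 100% = Hck alone without Nef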
p97 ATPase inh – inhibitors of human p97 ATPase | P55072 | recombinant p97 ATPase, Kinase-Glo ATP luminescence, 3 h | inhibition, % at 8 µM | 0.42% of 220,000 active | AID 1481; in the data active = inhibition above about 15%;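 note: 0% = DMSO vehicle and 100% = wells lacking enzyme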
Target sequence (P55072 whole entry, looked up): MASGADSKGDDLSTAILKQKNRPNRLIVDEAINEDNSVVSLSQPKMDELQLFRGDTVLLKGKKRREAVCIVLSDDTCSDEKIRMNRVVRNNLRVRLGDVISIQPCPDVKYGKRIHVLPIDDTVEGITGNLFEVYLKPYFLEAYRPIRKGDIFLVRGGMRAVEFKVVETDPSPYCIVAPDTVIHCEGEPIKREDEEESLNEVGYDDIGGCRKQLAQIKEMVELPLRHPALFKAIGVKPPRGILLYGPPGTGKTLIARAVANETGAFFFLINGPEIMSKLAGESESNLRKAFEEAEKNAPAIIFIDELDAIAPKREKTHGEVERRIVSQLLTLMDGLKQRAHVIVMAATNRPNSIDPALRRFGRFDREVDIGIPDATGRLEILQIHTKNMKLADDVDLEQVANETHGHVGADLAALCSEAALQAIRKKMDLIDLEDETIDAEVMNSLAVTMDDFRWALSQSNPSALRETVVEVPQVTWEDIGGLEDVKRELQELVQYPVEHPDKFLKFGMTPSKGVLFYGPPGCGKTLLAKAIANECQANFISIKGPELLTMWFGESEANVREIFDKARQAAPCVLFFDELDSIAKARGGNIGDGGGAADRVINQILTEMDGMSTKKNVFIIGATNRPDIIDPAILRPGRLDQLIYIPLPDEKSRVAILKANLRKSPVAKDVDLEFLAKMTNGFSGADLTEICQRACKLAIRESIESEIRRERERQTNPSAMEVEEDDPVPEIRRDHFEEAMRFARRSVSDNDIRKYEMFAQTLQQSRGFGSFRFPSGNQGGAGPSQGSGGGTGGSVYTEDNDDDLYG
Arbovirus anti – blocks arbovirus infection | arbovirus infection cell-based antiviral screen | inhibition, % at 10 µM | 0.37% of 200,000 active | AID 1251; in the data active = inhibition above about 30%
p97 inh conf – confirmation of human p97 ATPase inhibitors; shares compounds with p97 ATPase inh; recombinant p97 ATPase, Kinase-Glo ATP luminescence; inhibition, % at 8 µM; 44% of 760 active;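 active = percent inhibition of p97 ATPase above a set limit, the primary screen's mean plus 3 SD, cut at about 15% in these data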;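 note: 0% = DMSO wells and 100% = wells lacking p97 protein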
Hck Nef conf – confirmation of Hck-Nef kinase inhibitors; shares compounds with Hck-Nef inh; Recombinant Hck-YEEI:Nef, Z-Lyte FRET kinase assay; calls only at 10 µM; 28% of 1,300 active;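 active = average inhibition of at least 50%, with Z-scores no higher than 3 in both the phospho-tyrosine peptide and fluorescence counterscreens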
Numbers without * were called inactive; i = inactive; / = not tested or not shown; + = active, no number. Compounds with a hit are over-represented: about 2.4% of the library has one in this group of screens.

SMILES | EP2 mod | PGE2 EP2 inh | Hck-Nef inh | p97 ATPase inh | Arbovirus anti | p97 inh conf | others
COc1cccc(NC(=O)C2CC(=O)N(C)C(=Nc3cccc(F)c3)S2)c1 (stereo unspecified) | -43 | 7 | 3 | 5 | 4 | /
S=C1NC2=C(CCC/C2=C\c2ccc(Cl)cc2)C(c2ccc(Cl)cc2)N1 (stereo unspecified) | -1 | 18 | -23 | 18* | / | 8
COc1ccccc1C(=O)NCC(=O)N/N=C/c1ccncc1 | -3 | 4 | 12 | 16* | 3 | 1
C#CCn1c(=NC(=O)c2sc3ccccc3c2Cl)sc2cc(S(N)(=O)=O)ccc21 | 16 | 11 | 62* | 6 | -22 | / | Hck Nef conf=+
c1csc(CNc2ncnc3nc[nH]c23)c1 | -9 | 15 | 3 | 2 | -3 | /
Cc1cnc(C(=O)NC(C)c2nc(-c3ccc(Cl)cc3)n[nH]2)cn1 (stereo unspecified) | -28 | 9 | / | / | / | /
OCC(CO)(CO)N=Cc1c(O)ccc2ccccc12 | 29 | 5 | 2 | 29* | 23 | 8
CCCCn1c(NS(=O)(=O)c2ccc(C)cc2)c(S(=O)(=O)c2ccccc2)c2nc3ccccc3nc21 | 58 | 11 | 97* | 24* | -9 | 39* | Hck Nef conf=i
CCS(=O)(=O)N1CCC(n2nnc3ccccc3c2=O)CC1 | 1 | 3 | / | / | / | /
CCOc1cccc2sc(Cl)nc12 | 12 | 6 | -9 | -1 | 0 | /
COc1ccc(-c2nc(-c3ccc(O)cc3O)cs2)cc1OC | -43 | 82* | 61* | 17* | -30 | 19* | Hck Nef conf=+
COc1ccc(-c2nc(-c3ccc(NC(=O)c4ccc(Br)o4)cc3)no2)cc1OC | 4 | 12 | 0 | 17* | 4 | 2
COC(=O)c1c(NC(=O)c2ccccc2F)sc(C(=O)N2CCCCC2)c1C | 23 | 24 | / | / | / | /
O=C(CSc1nnc(-c2ccncc2)o1)N(C1CCCCC1)C1CCCCC1 | 43 | 12 | / | / | / | /
COCCNc1c(-c2ccc(O)c(O)c2)nc2cnccn12 | -19 | / | / | / | / | /
CC(=O)Oc1ccc(N2C(=O)C3C(C2=O)C2(C)C=CC3(C)O2)cc1 (stereo unspecified) | / | 136* | / | / | 2 | /
O=C(NNc1c2ccccc2nc2ccccc12)c1ccc(O)cc1O | -33 | / | 0 | 35* | -25 | 38*
N#C/C(=C(/O)CCl)c1nc(-c2ccccc2)cs1 | -3 | 16 | -11 | 40* | / | 38*
O=C(/C=C/c1ccco1)Nc1ccccc1C(=O)O | 14 | 4 | 55* | 0 | 26 | / | Hck Nef conf=i
c1ccc(Cn2nnc3c(N4CCCCCC4)ncnc32)cc1 | -2 | 7 | 17 | 20* | -12 | 1
CCn1c2ccccc2c2c3ncc4cccn4c3ccc21 | 42 | 14 | 95* | 15* | / | 13 | Hck Nef conf=i
Cc1ccc2[nH]c(=O)c(C(c3nnnn3C3CCCCC3)N3CCCCCC3)cc2c1 (stereo unspecified) | 9 | 3 | / | / | / | /
Oc1ccc2ccccc2c1C=NCc1cn2ccsc2n1 | -36 | 6 | 0 | 40* | 9 | 7
O=C(Nc1cccc(NC(=O)c2ccco2)c1)c1ccc2c(c1)OCCO2 | -53 | 5 | 13 | 17* | -4 | 5
Cc1cccc2cc(C(c3nnnn3C3CCCC3)N3CCN(c4ccc(F)cc4)CC3)c(=O)[nH]c12 (stereo unspecified) | -2 | 6 | / | / | / | /
SMILES | EP2 mod | PGE2 EP2 inh | Hck-Nef inh | p97 ATPase inh | Arbovirus anti | p97 inh conf | others
Nc1ncnc2oc(-c3ccco3)c(-c3ccco3)c12 | 51 | 5 | 71* | 17* | 2 | 13 | Hck Nef conf=+
COc1cccc(/C=N/NC(=O)c2ccc(COc3ccc(Cl)cc3Cl)o2)c1 | -35 | 18 | 4 | -4 | 5 | /
CCNc1nc(-c2cc(C)n(Cc3ccco3)c2C)cs1 | -9 | 6 | 25 | 8 | 4 | /
NC(N)=Nc1cc2ccccc2c2ccccc12 | -41 | 10 | -21 | 15* | / | 10
Cc1c(C(=O)Nc2ccc(F)cc2)cn2c(nc3ccccc32)c1C#N | 19 | 11 | 16 | 4 | / | /
COc1ccc(/C=N/NC(=O)c2ccccc2O)cc1Cn1cc([N+](=O)[O-])cn1 | -36 | 4 | 27 | 10 | / | /
CCCS(=O)(=O)Nc1c(C(=O)OC)[nH]c2ccccc12 | 20 | 10 | -6 | 2 | 0 | /
CN1CCc2c(sc3c2C(=O)NC(c2ccccc2)N3)C1 (stereo unspecified) | -30 | 10 | 5 | 4 | 2 | /
COc1cc(/C=C2\C(=O)N(CCC#N)N=C2C)ccc1OCC(=O)Nc1ccccc1 | -64 | 15 | 4 | 29* | -6 | 4
Cc1cc(/C=C(/C#N)c2nc3ccccc3[nH]2)c(C)n1-c1cc(C(=O)O)cc(C(=O)O)c1 | 15 | 6 | 38 | 17* | -4 | 14
CCOCCCNC(=S)N(Cc1cc2ccc(C)cc2[nH]c1=O)C1CCCCC1 | -33 | 6 | / | / | / | /
COc1cc(/C=C/C(=O)OCC(=O)Nc2ccc(C)cc2[N+](=O)[O-])ccc1O | 7 | 7 | 60* | -3 | -4 | / | Hck Nef conf=i
COc1ccc2ccccc2c1/C=N/NC(=O)c1sc(N)c(C#N)c1C | -37 | 14 | 12 | 18* | -1 | 39*
CN(C)CCN(Cc1cccs1)Cc1ccc(F)cc1F | -30 | 8 | / | / | / | /
Cc1cc(-c2ccccc2)n2ncc(-c3ccccc3)c2n1 | 62* | 18 | 2 | 1 | 14 | /
COc1ccc(S(=O)(=O)N(Cc2ccc3c(c2)OCO3)Cc2cc3ccc(C)cc3[nH]c2=O)cc1 | 18 | 9 | / | / | / | /
Cc1c(N=C2C=C(Br)C(=O)C(Br)=C2)c(=O)n(-c2ccccc2)n1C | 15 | 10 | 50* | 27* | -3 | 8 | Hck Nef conf=i
CNCc1ccccc1Sc1cccc(O)c1 | 7 | 7 | 1 | 2 | 7 | /
O=C1/C(=C/C=C/c2ccco2)SC(=S)N1NS(=O)(=O)c1ccccc1 | -7 | 8 | 102* | 16* | / | 14 | Hck Nef conf=+
CCN1CCN(Cc2ccc(NC(=O)c3ccc(C)c(NC(=O)c4ccno4)c3)cc2C(F)(F)F)CC1 | 10 | 8 | 101* | / | / | / | Hck Nef conf=+
CC(=O)N1N=C(c2ccc(Cl)cc2)CC1c1ccco1 (stereo unspecified) | -5 | 8 | 11 | 0 | / | /
C/C(=N/NC(=O)c1cc2ccccc2cc1O)C1C(=O)c2ccccc2C1=O | -42 | 7 | 82* | 10 | 4 | / | Hck Nef conf=+
Cn1c(C(=O)N2CCN(c3cccc(Cl)c3)CC2)cc2sccc21 | -62 | 17 | / | / | / | /
COc1ccc(C2CC(c3cccs3)=NN2c2ccc(C=O)cc2)cc1 (stereo unspecified) | 24 | 8 | 54* | 6 | -29 | / | Hck Nef conf=i
CCOc1ccc(NC(=O)c2sc(NC(=O)c3cccs3)c(C(=O)OC)c2C)cc1 | 8 | 11 | / | / | / | /
O=C(Nc1ccccc1OC(F)F)c1ccccc1 | 25 | 4 | 3 | 16* | -7 | 9
